# In the library only some 7.3% were active in any assay of this set; here they are far more common.
# Tau fluor cs: Counterscreen qHTS for Inhibitors of Tau Fibril Formation, Fluorescence Polarization; AID 1463, 2008; tau K18 P301L Alexa594 fluorescence, heparin fibrillization; Potency, µM (doses to about 57.7 µM); actives 0.93% (n = 280,000); note: nearly all actives have a fitted effect of over 55% in size
#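 Human K18 P301L tau (15 uM unlabeled plus 0.24 uM Alexa 594-labeled, final) in 100 mM sodium acetate pH 7 was mixed with compound and 20 uM heparin and incubated 6 hr at 37 C.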
# VP16 counter: VP16 counterscreen qHTS for inhibitors of ROR gamma transcriptional activity. Drosophila S2 Gal4-VP16 UAS-luciferase, luminescence, 20 h. Potency, µM (series often up to 53.6 µM), hits mostly inhibitors. actives 3.5% (n = 310,000). AID 2546, 2010;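 note: Gal4-VP16 expression switched on by copper sulfate through the metallothionein promoter; nearly all actives have a fitted effect of over 50% in size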
# Tau ThT inhib: qHTS for Inhibitors of Tau Fibril Formation, Thioflavin T Binding; Microtubule-associated protein tau (Homo sapiens), P10636; recombinant tau K18 P301L (four-repeat tau fragment), heparin-induced fibrillization, ThT fluorescence; Potency, µM (series often up to 57.4 µM), hits mostly inhibitors; actives 2.1% (n = 270,000); AID 1460, 2008; note: nearly all actives have a fitted effect of over 55% in size
#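 Aggregation was driven by heparin (20 uM final) acting on recombinant tau […] bearing P301L in 100 mM sodium acetate pH 7; fibrils were detected with Thioflavin T.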
# Tau fibril FP: qHTS for Inhibitors of Tau Fibril Formation, Fluorescence Polarization; K18 P301L tau heparin fibrillization, Alexa594 FP, 6 h; Microtubule-associated protein tau (Homo sapiens), P10636; AID 1468, 2008; actives 0.39% (n = 280,000); Potency, µM (series often up to 57.7 µM), usual class: inhibitors; note: nearly all actives have a fitted effect of over 55% in size
#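 K18 P301L tau (15 uM unlabeled/0.24 uM Alexa 594-labeled, final) + compound + heparin 20 uM final; 100 mM NaOAc pH 7; 6 hr 37 C; ThT 30 uM final added, 1 hr RT; FP ex 555/em 632 nm.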
# RORg inh: qHTS for inhibitors of ROR gamma transcriptional activity; actives 5.4% (n = 310,000); Nuclear receptor ROR-gamma (Mus musculus), P51450; Drosophila S2 Gal4-RORgamma UAS-luciferase reporter, 20 h; Potency, µM (highest dose often 53.6 µM), hits mostly inhibitors; AID 2551, 2010; note: nearly all actives have a fitted effect of over 60% in size
# Target sequence (P51450 whole entry, looked up, the tested form may be a part): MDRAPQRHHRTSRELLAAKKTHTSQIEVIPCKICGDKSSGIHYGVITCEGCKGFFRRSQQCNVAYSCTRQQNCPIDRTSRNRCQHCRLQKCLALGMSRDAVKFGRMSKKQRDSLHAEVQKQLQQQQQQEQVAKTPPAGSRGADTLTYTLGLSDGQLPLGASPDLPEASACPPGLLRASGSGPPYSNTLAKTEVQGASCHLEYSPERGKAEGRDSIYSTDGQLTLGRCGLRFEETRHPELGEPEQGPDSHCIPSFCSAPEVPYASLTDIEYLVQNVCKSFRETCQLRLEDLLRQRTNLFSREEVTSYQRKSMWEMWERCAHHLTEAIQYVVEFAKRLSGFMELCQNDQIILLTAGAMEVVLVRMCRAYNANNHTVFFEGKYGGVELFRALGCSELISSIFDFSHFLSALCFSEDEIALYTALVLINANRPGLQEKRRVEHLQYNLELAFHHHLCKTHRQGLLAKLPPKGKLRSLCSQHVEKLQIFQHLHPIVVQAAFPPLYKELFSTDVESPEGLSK
#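 Read-out: Photinus luciferase luminescence; inhibitors lower reporter signal. Insect Schneider cells with Gal4-ROR gamma fusion under metallothionein promoter, UAS reporter; 700 uM final copper sulfate induction, 20 hr, ambient temperature.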
# A number is an active result; . = inactive; ? = inconclusive; / = not tested or not shown; [ ] = remark or other dose. Calls come from the whole dose curve; as a rule, active = well fitted curve in the direction sought with a large enough effect; inconclusive = small, poorly fitted or top-dose-only effect, or another doubt; inactive = no such curve, though single readings can be large; an effect the other way counts as inactive or inconclusive.
SMILES,Tau fluor cs,VP16 counter,Tau ThT inhib,Tau fibril FP,RORg inh
S=c1nc[nH]c2c1sc1nc(-c3ccccc3)c3c(c12)CCCC3,?,10µM,?,?,16µM
Cc1nn(-c2ccccc2)c2[nH]c(=O)c(CNc3ccc(N4CCOCC4)cc3)cc12,?,.,18µM,?,.
COc1ccc(O)c(/C=N/NC(=O)c2ccc(N3CCCC3=O)cc2)c1,/,?,/,/,2.2µM
c1ccc(C[n+]2csc3ccccc32)cc1,.,?,?,.,?
O=C(NCc1ccccc1)c1ccc2nc(-c3ccco3)c(-c3ccco3)nc2c1,?,.,14µM,?,.
Cc1ccc(C(=O)Nn2cnnc2)cc1Cl,/,.,/,/,?
CC(C)C[C@H](NC(=O)c1nc[nH]c1C(=O)NC(c1ccccc1)c1ccccc1)C(=O)OCc1ccccc1,.,4.5µM,.,?,2.5µM
COc1ccc2oc(=N)c(C(=O)Nc3ccccc3Cl)cc2c1,/,.,/,/,.
CCCCNC(=O)NC1(C(F)(F)F)Oc2ccccc2O1,.,.,.,.,.
CN(NC(=S)Nc1ccc(OC(F)F)cc1)C(=S)Nc1ccc(OC(F)F)cc1,.,13µM,.,.,.
Cc1cc(NC(=O)c2cc3cccc([N+](=O)[O-])c3[nH]2)ccc1F,25.1µM[quencher],.,/,?,.
COC(=O)c1ccc(CC(=O)c2c(C)cc(O)cc2O)o1,?,?,28µM,?,11µM
O=C(NC1CCCc2ccccc21)c1ccccc1 (configuration not stated),.,.,.,.,.
COc1ccc(-c2csc(Nc3cc(C)ccn3)n2)cc1OC,/,?,/,/,.
O=C(O)CCn1nnc(-c2cccs2)n1,.,.,.,.,.
NC(N)=NS(=O)(=O)c1ccc(NC(=S)NC(=O)/C=C/c2ccccc2)cc1,/,.,/,/,.[1.91 µM]
CC(C)CO/N=C1/C[C@@H](O)[C@@H](O)[C@@H]2[C@@H]3C(=O)N(C4CCCCC4)C(=O)[C@H]3CC[C@@H]12,.[11.6 µM],.[10 µM],.[11.5 µM],.[11.6 µM],.[10 µM]
Nc1ccccc1C(=O)NNc1ncc(C(F)(F)F)cc1Cl,.,1µM,.,.,0.794µM
Cc1cccc(N2CCN(C(=O)c3ccc4c(Cl)c5c(nc4c3)CCCC5)CC2)c1C,.,/,?,.,/
CC1=NN(Cc2c(C)nn(Cc3ccccc3)c2C)C(C)(C)C1,.,.,.,.,13µM
O=C(CCCc1nc(-c2ccccc2)no1)Nc1cccnc1,.,?,.,.,.[10 µM]
Cc1c(CCOC(=O)c2cc([N+](=O)[O-])cc([N+](=O)[O-])c2)sc[n+]1CC(=O)c1ccc(Br)cc1,?,.,?,.,4µM
CCOc1ccc(C(=O)NC(=S)Nc2ccc(N3CCC(C)CC3)cc2)cc1[N+](=O)[O-],?,?,?,.,0.4µM
Cc1cc(Cl)ccc1OCCNC(=S)NC(=O)c1cccnc1,/,.,/,/,?
COc1ccc(Cl)cc1NC(=O)c1c(NCc2cccnc2)sc2c1CCCC2,?,/,17.8µM,.,/
SMILES,Tau fluor cs,VP16 counter,Tau ThT inhib,Tau fibril FP,RORg inh
CCCC(NC(=S)NCC1CCCO1)C12CC3CC(CC(C3)C1)C2 (configuration not stated),.,3.2µM,.,.,0.45µM
C[C@H](NC(=O)c1nc[nH]c1C(=O)NC(c1ccccc1)c1ccccc1)C(=O)OCc1ccccc1,?,35.5µM,.,?,?
O=[N+]([O-])c1ccc(C2Oc3ccccc3C3CC(c4ccccc4)=NN32)s1 (configuration not stated),14.1µM[quencher],?,14.1µM,?,11.2µM
CC(C)c1ccc(NC(=O)CCS(=O)(=O)c2cccc3nonc23)cc1,?,.,.,.,.
CCOc1ccc(Nc2nnc(SCc3nc4ccccc4c(=O)[nH]3)s2)cc1,?,.,.,.,.
CCCCN(CC)C(=O)CSc1c2c(nc3ccc(Cl)cc13)CCCC2,.,/,?,.,/
COc1cccc(/C=N/NC(=O)C(C)Cn2cnc3ccccc32)c1 (configuration not stated),.,.,.,.,?
CCC(=O)OCC(=O)C1(OC(=O)CC)C(C)CC2C3CCC4=CC(=O)C=CC4(C)C3(Cl)C(O)CC21C (configuration not stated),.,.,.,.,.
O=C(Nc1ccc(N2CCN(C(=O)c3ccc(Cl)cc3)CC2)cc1)c1ccc([N+](=O)[O-])o1,?,?,13µM,.,.
S=c1[nH]nc(-c2cc(-c3ccccc3)n[nH]2)n1/N=C/C(Br)=C/c1ccccc1,?,?,18µM,?,?
O=C1CC(c2ccc(Cl)cc2)CC(O)=C1C=NCCO (configuration not stated),/,.,/,/,.

# Assay outcomes (PubChem)
